Data on six compounds can be found in PubChem BioAssay (NCATS).

Experiment [1] in a line: qHTS profiling of the MIPE4 collection as inhibitors of Plasmodium falciparum (3D7) proliferation (AID 743344).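 Note: scaled between DMSO vehicle wells and 0.29 µM artemisinin as full inhibition.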 Particulars: P. falciparum 3D7 in erythrocytes, SYBR Green DNA fluorescence, 72 h; at 28.5 µM unless noted. The essentials:
(§1)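 Erythrocytes infected with P. falciparum (0.3% parasitemia, 2.5% hematocrit) incubated with compounds 72 h at 37 C, 5% CO2. Lysis with saponin/Triton buffer containing SYBR Green I, overnight at room temperature in the dark; DNA fluorescence (485/535 nm) normalised to 0.29 uM artemisinin and DMSO.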
Background: In qHTS, concentration-response curves come from the screen itself.

A short description of experiment [2]: qHTS profiling of the MIPE4 collection as inhibitors of Plasmodium falciparum (DD2) proliferation (Rep 2) (AID 743346). Conditions: P. falciparum Dd2 in erythrocytes, SYBR Green DNA, 72 h; at 28.5 µM unless noted. In short, it runs like this: as §1
The nature of experiment [3]: qHTS profiling of the MIPE4 collection as inhibitors of Plasmodium falciparum (HB3) proliferation (AID 743347).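 Note: plate controls were DMSO vehicle wells for no effect and artemisinin wells for full effect.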 Particulars: P. falciparum HB3 in erythrocytes, SYBR Green DNA, 72 h; at 28.5 µM unless noted. In short, it runs like this:
as §1

Experiment [4] can be described thus: High-throughput drug toxicity screening in the BPDCN cell line Gen2.2 (AID 1224824).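 Note: cells exposed to compounds for 48 h before reading.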 Particulars: Gen2.2 BPDCN cells; at 45.8 µM (top of the series) unless noted. The essentials:
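Seed 500 exponentially growing Gen2.2 cells/well; add compounds by pin tool; incubate 48 h, 37 °C, 5% CO2; add CellTiter-Glo, 15 min RT; read luminescence. % activity vs DMSO (100%) and bortezomib (0%).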

A short description of experiment [5]: High-throughput drug toxicity screening in the BPDCN cell line Cal-1 (AID 1224825). Particulars: Cal-1 BPDCN cell viability, qHTS; at 45.8 µM (top of the series) unless noted. The essentials:
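Exponentially growing Cal-1 cells, 500 per well in phenol red-free RPMI with 10% FBS, were exposed to compounds for 48 h at 37 °C, 5% CO2. Viability was read by CellTiter-Glo luminescence and normalised to DMSO (100%) and 9.2 uM bortezomib (0%).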

A short description of experiment [6]: qHTS assay for measurement of the activity of small molecule inhibitors on Zika virus induced Caspase-3 activity in human iPSC derived neural progenitor cells (hNPCs) (AID 1224857; active = well fitted curve in the direction sought with a large enough effect; an effect the other way counts as inactive or inconclusive; note: % of control where 0% means no effect; nearly all actives have a fitted effect of over 65% in size). In short, it runs like this:
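Caspase-3/7 induction by a 6-hour ZIKV infection was quantified with a luminescent Caspase-Glo 3/7 reagent incubated 30 minutes at room temperature. Compounds were preincubated with hNPCs for 1 hour; inhibition was calculated against uninfected and infected control wells.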

Experiment [7] is described as follows: qHTS assay for measurement of the activity of small molecule inhibitors on Zika virus induced Caspase-3 activity in human astrocytoma cells (AID 1224859; active = well fitted curve in the direction sought with a large enough effect; an effect the other way counts as inactive or inconclusive;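 note: plate controls were ZIKV-infected untreated cells for no effect and uninfected cells for full effect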). In short, it runs like this:
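In SNB-19 cells plated at 250 cells/well and grown 16-20 h, compounds were applied 1 h before ZIKV (2 FFU/cell). Six hours later caspase-3/7 luminescence was recorded.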

The nature of experiment [8]: qHTS Screen of the MIPE 4.0 Collection Against Ewings Sarcoma (RDES) (AID 1259252; active = well fitted curve in the direction sought with a large enough effect; an effect the other way counts as inactive or inconclusive; note: potency is the fitted concentration of half-maximal effect; nearly all actives have a fitted effect of over 35% in size). The essentials:
(§2)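 Compound titrations go onto adherent log-phase cells 4 h after seeding, incubate 48 h at 37C, then CellTiter-Glo luminescence reports viability relative to DMSO and cell-free controls.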

The nature of experiment [9]: qHTS Screen of the MIPE 4.0 Collection Against Ewings Sarcoma (TC32) (AID 1259256; active = well fitted curve in the direction sought with a large enough effect; an effect the other way counts as inactive or inconclusive; note: nearly all actives have a fitted effect of over 45% in size; note: potency is the fitted concentration of half-maximal effect). The essentials: as §2
Experiment [10] can be described thus: qHTS assay to identify small molecule inhibitors of chordoma cells - UCH-1 (AID 1259355; active = well fitted curve in the direction sought with a large enough effect; an effect the other way counts as inactive or inconclusive; note: % is set by controls: 0 for no effect and ±100 for the full control effect; nearly all actives have a fitted effect of over 55% in size). In short, it runs like this: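 Luminescent ATP read-out (CellTiter-Glo, 30min at room temperature) measured viability of UCH-1 cells exposed for 48hr to test drugs at 15 concentrations, co-dosed with a five-agent combination of auranofin, camptothecin, doxorubicin, rubitecan and topotecan.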

Experiment [11] can be described thus: qHTS assay to identify small molecule inhibitors of chordoma cells - UCH-2 (AID 1259356; active = well fitted curve in the direction sought with a large enough effect; an effect the other way counts as inactive or inconclusive; note: % is set by controls: 0 for no effect and ±100 for the full control effect).
Experiment [12] can be described thus: qHTS profiling of the MIPE4 collection as inhibitors of Plasmodium falciparum (DD2) proliferation (AID 743345). Conditions: P. falciparum Dd2 in erythrocytes, SYBR Green DNA, 72 h; at 28.5 µM unless noted. The essentials: as §1
Experiment [13] is described as follows: qHTS profiling for inhibitors of Plasmodium falciparum (DD2) proliferation (AID 743323). Particulars: lower = more inhibition; at 28.7 µM (top of the series) unless noted. In short, it runs like this: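 Parasite DNA quantified by SYBR Green fluorescence (ex 485, em 535 nm) after saponin/Triton lysis and overnight dark incubation. Cultures: 0.3% parasitemia, 2.5% hematocrit, 72 h, 37 C; data scaled between DMSO and 0.29 uM artemisinin.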

Experiment [14] is described as follows: qHTS profiling for inhibitors of Plasmodium falciparum (HB3) proliferation (AID 743324; active = well fitted curve in the direction sought with a large enough effect; an effect the other way counts as inactive or inconclusive;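 note: 100% = DMSO vehicle wells and 0% = artemisinin-treated control wells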). Particulars: Plasmodium falciparum HB3 blood-stage proliferation; at 28.7 µM (top of the series) unless noted. In short, it runs like this: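 P. falciparum HB3 grown in erythrocytes (0.3% parasitemia, 2.5% hematocrit final) with compound for 72 h at 37 C, 5% CO2. Parasite DNA detected by SYBR Green after saponin/triton lysis overnight; normalized to 0.29 uM artemisinin and DMSO.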

The nature of experiment [15]: Identifying Small Molecule Inhibitors of Pancreatic Cancer Stem Cells (Panc1, Spheroid) (AID 1259359; active = well fitted curve in the direction sought with a large enough effect; an effect the other way counts as inactive or inconclusive;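 note: compound exposure lasted 48 h before reading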). In short, it runs like this:
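Viability is scored by CellTiter-Glo luminescence 48 h after dosing, expressed as percent activity against vehicle and no-cell references. Spheroid formats rely on cells cultured 14 days in stem cell media beforehand.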

Experiment [16] in a line: Identifying Small Molecule Inhibitors of Pancreatic Cancer Stem Cells (SN12C, Spheroid) (AID 1259360; active = well fitted curve in the direction sought with a large enough effect; an effect the other way counts as inactive or inconclusive; note: potency is the fitted concentration of half-maximal effect). Conditions: Potency: SN12C spheroid viability. In short, it runs like this: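 After a 4 h attachment period, compounds were pinned into wells and cultures held 48 h under standard incubator conditions. Viability was then measured as CellTiter-Glo luminescence following 10 min at room temperature.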

Each structure is given as a SMILES string. Results filed as inconclusive are left out. Activity calls are given as the source filed them. Unless noted, the rule behind the calls is not given here.

In the case of `N#CC(c1ccc(Cl)cc1)c1c(Cl)cc(-n2ncc(=O)[nH]c2=O)cc1Cl` (stereo not drawn), the parasite growth, % of DMSO control in [1] came out at 19.5%. Further, the parasite growth, % of control (lower = inhibition) in experiment [2] turned out to be 10.2%. This compound returned a growth, % of control in experiment [3] of 7.09%. Also, the cell viability, % of control (lower = more cytotoxic) in [4] came to 69.2%. The viability (% of control) in experiment [5] turned out to be 12.7%. Further, the Potency result in experiment [6], in experiment [7] and in [9] was “inactive” each time. In addition, the Potency in experiment [8] is 26.4 µM (active). Moreover, the result in experiment [10] and in experiment [11] was inactive.
Compound `O=C(Nc1ccccc1)Nc1ccc(-c2ccc(C(=O)[C@H]3CCC[C@H]3C(=O)O)cc2)cc1` had a parasite growth, % of DMSO control in [1] of 29%. The compound also registered a parasite growth remaining, % of DMSO control (lower = more inhibition) in experiment [12] of 78.7%. For the same compound, the parasite growth, % of control (lower = inhibition) in experiment [2] stood at 32%. In addition, the growth, % of control in [3] is 51.7%. Moreover, in experiment [4], the cell viability, % of control (lower = more cytotoxic) was 28.8%. In addition, the viability (% of control) in experiment [5] turned out to be 107%. The Potency entry in [6] and in [7] was “inactive” throughout. Further, the Potency in experiment [8] is 14.8 µM (active); in [9], 18.7 µM (active).
`COc1cc2ncnc(Nc3cc(Br)c(O)c(Br)c3)c2cc1OC`: the parasite growth, % of DMSO control in experiment [1] was 10.7%. Further, the parasite growth remaining, % of DMSO control (lower = more inhibition) in [12] worked out at 54.4%. Further, the parasite growth, % of control (lower = inhibition) in [2] is 43.2%. In experiment [3], this compound returned a growth, % of control of 5.25%. The compound further had a cell viability, % of control (lower = more cytotoxic) in experiment [4] of 15.7%. Further, the viability (% of control) in experiment [5] worked out at 11%. For the same compound, the Potency entry in experiment [6] and in experiment [7] was “inactive” in each case. Besides, the Potency in experiment [8] was 0.0418 µM (active); in [9], 0.418 µM (active).
Regarding `C[C@@H](NC(=O)c1ncnc(N)c1Cl)c1ncc(C(=O)Nc2cc(C(F)(F)F)c(Cl)cn2)s1`, in experiment [1], the parasite growth, % of DMSO control stood at 63.1%. Further, the parasite growth remaining, % of DMSO control (lower = more inhibition) in [12] turned out to be 87.8%. Also, the growth, % of control in [3] turned out to be 60.9%. This compound also registered a cell viability, % of control (lower = more cytotoxic) in experiment [4] of 2.67%. The viability (% of control) in experiment [5] came out at 66.8%. Moreover, the Potency entry in experiment [6] and in experiment [7] was “inactive” each time. In addition, the Potency in experiment [8] and in experiment [9] was 23.5 µM (active) each time.
On to `CNC(=O)c1c(-c2ccc(F)cc2)oc2cc(N(CCO)S(C)(=O)=O)c(C3CC3)cc12`, for which, in [1], the parasite growth, % of DMSO control is 4.82%. The compound further had a parasite growth remaining, % of DMSO control (lower = more inhibition) in experiment [12] of 10.4%. This compound also registered a parasite growth, % of control (lower = inhibition) in experiment [2] of 14.1%. The compound further displayed a growth, % of control in experiment [3] of 4.16%. The compound further displayed a cell viability, % of control (lower = more cytotoxic) in experiment [4] of 64.5%. Moreover, in experiment [5], the viability (% of control) was found to be 8.15%. The Potency result in [6], in [7] and in experiment [9] was “inactive” throughout. In [8], the Potency is 18.7 µM (active).
In experiment [13], `COc1c(C)cnc(Cn2cnc3c(Cl)nc(N)nc32)c1C` yielded an activity, percent of control of 31.4%. Also, in experiment [14], the remaining proliferation (% of control), lower = more inhibition is 9.05%. This compound returned a parasite growth, % of DMSO control in [1] of 28.9%. Moreover, in experiment [2], the parasite growth, % of control (lower = inhibition) is 31.8%. Besides, the growth, % of control in experiment [3] turned out to be 21.1%. This compound also had a cell viability, % of control (lower = more cytotoxic) in experiment [4] of 9.9%. Besides, the viability (% of control) in [5] amounted to 18.7%. The Potency result in experiment [6], in experiment [7] and in experiment [15] was “inactive” each time. The Potency in [8] was 0.187 µM (active); in [9], 0.132 µM (active); in [16], 0.264 µM (active).
